Results as given in the supplement of paper PMC12282887.
Counter-ions that a name gives are not always drawn. ± gives the standard deviation of the averaged measurements.

How the values were obtained:
Assay in all cases: promoter activity interaction Z-score (Lux/OD deviation from empty-vector control); higher = stronger promoter induction by the compound
[1] = system: E. coli BW25113 micFp lux reporter; settings: 230.9 µg/ml
Summary of the method: (§1)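 Low-copy luxCDABE promoter reporters were carried by E. coli BW25113, either wild type or lacking one of three genes, grown in 40 µl LB Lennox in 384-well plates at 37°C. Each compound was run at four 1:2 dilutions in biological duplicates, with OD600 and luminescence read every 30 min for 12 h. Integration used 0–8 h for wild type and 1–9 h for deletion strains, and wells under 10% of the median growth value were removed. Luminescence normalised to growth was fitted against a control, and the Z-transformed residual is the score.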

[2] = system: E. coli BW25113 ompFp lux reporter
Summary of the method: as §1

[3] = system: E. coli BW25113 robp lux reporter
Summary of the method: as §1

[4] = system: E. coli BW25113 soxSp lux reporter
Summary of the method: as §1

[5] = system: E. coli BW25113 tolCp lux reporter
Summary of the method: as §1

[6] = 28.9 µg/ml, genetic background: wild type
[7] = 28.9 µg/ml, genetic background: ΔmarA
[8] = 28.9 µg/ml, genetic background: Δrob
[9] = 28.9 µg/ml, genetic background: ΔsoxS
[10] = 57.7 µg/ml, genetic background: wild type
[11] = 57.7 µg/ml, genetic background: ΔmarA
[12] = 57.7 µg/ml, genetic background: Δrob
[13] = 57.7 µg/ml, genetic background: ΔsoxS
[14] = 115.5 µg/ml, genetic background: wild type
[15] = 115.5 µg/ml, genetic background: ΔmarA
[16] = 115.5 µg/ml, genetic background: Δrob
[17] = 115.5 µg/ml, genetic background: ΔsoxS
[18] = 230.9 µg/ml, genetic background: wild type
[19] = 230.9 µg/ml, genetic background: ΔmarA
[20] = 230.9 µg/ml, genetic background: Δrob
[21] = 230.9 µg/ml, genetic background: ΔsoxS

With `O=C(O)COCCN1CCN(C(c2ccccc2)c2ccc(Cl)cc2)CC1` (stereo unspecified) [Cetirizine dihydrochloride] the “promoter activity interaction Z-score” value ([1]; genetic background: Δrob) was 0.195 ± 0.18, the “promoter activity interaction Z-score” value ([1]; genetic background: ΔsoxS) was 0.145 ± 0.13 and the “promoter activity interaction Z-score” value [2, 6] was 0.228 ± 0.026. For the same molecule, the “promoter activity interaction Z-score” value [2, 7] was 0.523 ± 0.32, the “promoter activity interaction Z-score” value [2, 8] was 0.79 ± 0.32 and the “promoter activity interaction Z-score” value [2, 9] was 0.079784 ± 6.4e-05. The “promoter activity interaction Z-score” value [2, 10] was 0.523 ± 0.44, the “promoter activity interaction Z-score” value [2, 11] was 0.651 ± 0.083 and the “promoter activity interaction Z-score” value [2, 12] was 0.368 ± 0.14. The “promoter activity interaction Z-score” value [2, 13] was -0.205 ± 0.16, the “promoter activity interaction Z-score” value [2, 14] was -0.463 ± 0.064 and the “promoter activity interaction Z-score” value [2, 15] was -0.0368 ± 0.095. The “promoter activity interaction Z-score” value [2, 16] was -0.449 ± 0.31, the “promoter activity interaction Z-score” value [2, 17] was -0.656 ± 0.25 and the “promoter activity interaction Z-score” value [2, 18] was 0.136 ± 0.46. The “promoter activity interaction Z-score” value [2, 19] was 0.203 ± 0.1, the “promoter activity interaction Z-score” value [2, 20] was -0.688 ± 0.7 and the “promoter activity interaction Z-score” value [2, 21] was -0.667 ± 0.25. The “promoter activity interaction Z-score” value [3, 6] was -0.0279 ± 0.081, the “promoter activity interaction Z-score” value [3, 7] was 0.621 ± 0.13 and the “promoter activity interaction Z-score” value [3, 8] was 0.0745 ± 0.28. For the same molecule, the “promoter activity interaction Z-score” value [3, 9] was -0.318 ± 0.5, the “promoter activity interaction Z-score” value [3, 10] was 0.609 ± 0.057 and the “promoter activity interaction Z-score” value [3, 11] was 0.466 ± 0.37. The “promoter activity interaction Z-score” value [3, 12] was -0.327 ± 0.31, the “promoter activity interaction Z-score” value [3, 13] was 0.0119 ± 0.7 and the “promoter activity interaction Z-score” value [3, 14] was -0.592 ± 0.34. For the same molecule, the “promoter activity interaction Z-score” value [3, 15] was 0.00802 ± 0.12, the “promoter activity interaction Z-score” value [3, 16] was -0.339 ± 0.12 and the “promoter activity interaction Z-score” value [3, 17] was -0.844 ± 0.1. For the same molecule, the “promoter activity interaction Z-score” value [3, 18] was -0.359 ± 0.2, the “promoter activity interaction Z-score” value [3, 19] was -0.425 ± 0.43 and the “promoter activity interaction Z-score” value [3, 20] was -1.18 ± 0.85. For the same molecule, the “promoter activity interaction Z-score” value [3, 21] was -0.876 ± 0.55, the “promoter activity interaction Z-score” value [4, 6] was 0.227 ± 0.035 and the “promoter activity interaction Z-score” value [4, 7] was 0.219 ± 0.05. The “promoter activity interaction Z-score” value [4, 8] was 0.143 ± 0.03, the “promoter activity interaction Z-score” value [4, 9] was 0.36 ± 0.29 and the “promoter activity interaction Z-score” value [4, 10] was 0.625 ± 0.26. The “promoter activity interaction Z-score” value [4, 11] was 0.233 ± 0.067, the “promoter activity interaction Z-score” value [4, 12] was 0.113 ± 0.061 and the “promoter activity interaction Z-score” value [4, 13] was 0.411 ± 0.45. For the same molecule, the “promoter activity interaction Z-score” value [4, 14] was 0.0448 ± 0.13, the “promoter activity interaction Z-score” value [4, 15] was 0.311 ± 0.1 and the “promoter activity interaction Z-score” value [4, 16] was 0.108 ± 0.041. For the same molecule, the “promoter activity interaction Z-score” value [4, 17] was 0.145 ± 0.43, the “promoter activity interaction Z-score” value [4, 18] was 0.0238 ± 0.4 and the “promoter activity interaction Z-score” value [4, 19] was 0.289 ± 0.11. For the same molecule, the “promoter activity interaction Z-score” value [4, 20] was 0.127 ± 0.06, the “promoter activity interaction Z-score” value [4, 21] was -0.0281 ± 0.68 and the “promoter activity interaction Z-score” value [5, 6] was -0.028 ± 0.45. The “promoter activity interaction Z-score” value [5, 7] was 0.994 ± 0.066, the “promoter activity interaction Z-score” value [5, 8] was 0.083 ± 0.48 and the “promoter activity interaction Z-score” value [5, 9] was 0.251 ± 1.2. The “promoter activity interaction Z-score” value [5, 10] was 1.49 ± 0.11, the “promoter activity interaction Z-score” value [5, 11] was 0.225 ± 0.61 and the “promoter activity interaction Z-score” value [5, 12] was 0.369 ± 1.3. The “promoter activity interaction Z-score” value [5, 13] was -0.607 ± 0.17, the “promoter activity interaction Z-score” value [5, 14] was 0.247 ± 0.057 and the “promoter activity interaction Z-score” value [5, 15] was -0.0757 ± 0.41. For the same molecule, the “promoter activity interaction Z-score” value [5, 16] was 0.295 ± 0.29, the “promoter activity interaction Z-score” value [5, 17] was -0.698 ± 0.023 and the “promoter activity interaction Z-score” value [5, 18] was 0.059 ± 0.6. The “promoter activity interaction Z-score” value [5, 19] was -0.764 ± 0.4, the “promoter activity interaction Z-score” value [5, 20] was -0.176 ± 0.18 and the “promoter activity interaction Z-score” value [5, 21] was 0.432 ± 0.65.
